Out of some 360,000 compounds screened, about 3,700 (1%) were called active. Not shown: some 2% with an inconclusive outcome.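 The calls were made as follows: active = normalized GFP-positive differentiation at or above the plate's own cutoff, the solvent-only control mean plus 3 SD; inconclusive = no clear call, values can overlap the other calls; inactive = the rest.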 The full list was thinned out, with actives kept by preference.

This experiment can be described thus: HoxA9-arrested leukemia cell differentiation promoters – flow cytometry, MLPCN library, primary screen (AID 624256).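 As to GFP+ MAC1+ double positive: cells exposed to compound for four days before flow analysis.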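 As to normalized GFP-positive differentiation: cells exposed to compound for four days before flow analysis; 0% = DMSO wells and 100% = fulvestrant positive control at 5 µM.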 The note with it: ER-HoxA9 myeloid progenitors, lysozyme-GFP differentiation, at 10 µM; GFP+ MAC1+ double positive: measured here: differentiation confirmed by MAC1 staining, stronger effect = higher value; normalized GFP-positive differentiation: stronger effect = higher value.
Consider `O=C(NNc1c2ccccc2nc2ccccc12)c1cc2ccccc2cc1O`, for which the GFP+ MAC1+ double positive came out at 2.5% and the normalized GFP-positive differentiation is 28.5% (active).

For `Cc1ccc2nc(NC(=O)CSc3nc(=O)n(CCCN(C)C)c4c3CCC4)sc2c1`, the GFP+ MAC1+ double positive is 1.3% and the result was inactive.

`CCOc1cc(-c2nc3cc(C)ccn3c2NCC2CCCO2)ccc1O` (configuration not stated): the GFP+ MAC1+ double positive came to 0.6% and the compound was called inactive.

For `C[C@H](NC(=O)CC[C@H]1O[C@@H](n2ccc(=O)[nH]c2=O)[C@H](O)[C@@H]1O)c1cccc2ccccc12`, the GFP+ MAC1+ double positive was found to be 1.1% and the compound was called inactive.

With `CN(C)CCNC(=O)c1cccc(-c2cnc3c(NC=O)cc(-c4cccc(C(F)(F)F)c4)cn23)c1`, the GFP+ MAC1+ double positive came to 2.2% and the compound was classed as inactive.

For the compound `Nc1cc(=O)n(Cc2ccccc2)c(=O)n1Cc1ccccc1`, the GFP+ MAC1+ double positive turned out to be 1.4% and the call was inactive.

With `CCc1nc2ccc(C(=O)NC3CCN(Cc4ccccc4)CC3)cn2c1N(CC)CCOC`, the GFP+ MAC1+ double positive stood at 1.3% and the result was inactive.

Regarding `CC1CCCCN1C(=O)Cn1c(=O)oc2cc(S(=O)(=O)N3CCCCC3)ccc21` (configuration not stated), the GFP+ MAC1+ double positive came to 6.7% and the normalized GFP-positive differentiation is 53.2% (active).

On to `COc1ccc(NC(=O)[C@H](NC(=O)[C@@H]2Cc3ccccc3CN2)c2ccccc2)cc1`, for which the GFP+ MAC1+ double positive is 3.2% and the result was inactive.

Turning to `Cc1cccc(-n2c(SCC(=O)Nc3cccc(S(=O)(=O)NC4=NCCCCC4)c3)nc3ccccc3c2=O)c1C`, the GFP+ MAC1+ double positive is 2.9% and the normalized GFP-positive differentiation is 30% (active).

`Clc1ccc(-n2nnnc2-c2cnc(-c3ccccn3)nc2-c2cccs2)cc1`: the GFP+ MAC1+ double positive came out at 0.7% and the result was inactive.

On to `C/C(=N\NC(=O)c1ccc(CSc2nc(C)cc(C)n2)cc1)C1CCCCC1`, for which the GFP+ MAC1+ double positive stood at 1.3% and the normalized GFP-positive differentiation was 21.9% (active).

As to `O=C(NCc1ccccc1Cl)C(=O)NCC1CCCN1S(=O)(=O)c1cccs1` (configuration not stated), the GFP+ MAC1+ double positive came out at 0.7% and the outcome was inactive.

Take `CCN(CC)S(=O)(=O)c1ccc(N2CCOCC2)c(NC(=O)c2ccc(=O)n(C)n2)c1`: the GFP+ MAC1+ double positive was determined as 0.1% and the outcome was inactive.

For `CSCCC(NS(=O)(=O)c1ccc(C)cc1)C(=O)N1CCCC1` (configuration not stated), the GFP+ MAC1+ double positive stood at 1.3% and the compound was called inactive.

Consider `O=C1NC[C@H](Cc2ccc(O)cc2)N(C[C@H]2CCCN2C[C@H](Cc2ccccc2)N2C[C@H](Cc3ccccc3)N(CCc3ccccc3)C(=O)C2=O)C1=O`, for which the GFP+ MAC1+ double positive amounted to 1% and the result was inactive.

Turning to `CCOC(=O)C1=C(CN2CCc3ccccc32)NC(=O)NC1c1ccc(Cl)cc1` (configuration not stated), the GFP+ MAC1+ double positive worked out at 3.7% and the outcome was inactive.

With `CC(C)CN1C(=O)CN(S(C)(=O)=O)CC1(C)C(=O)NCc1ccccc1` (configuration not stated), the GFP+ MAC1+ double positive amounted to 1.1% and the outcome was inactive.

Turning to `CC(C)CNC(=O)C1(C)CCCN1C(=O)CSc1ccccc1` (configuration not stated), the GFP+ MAC1+ double positive was found to be 1.4% and the call was inactive.

`O=c1c2ccccc2oc2nc3n(c(=O)c12)CCCS3`: the GFP+ MAC1+ double positive was 7.5% and the result was inactive.

Turning to `Cc1ccc(Oc2nc3ccccc3n3c(C)nnc23)cc1`, the GFP+ MAC1+ double positive was determined as 5.3% and the compound was called inactive.

Regarding `N#CC1=C(N)Oc2cc(N)ccc2C1c1ccccc1` (configuration not stated), the GFP+ MAC1+ double positive was found to be 0.2% and the compound was called inactive.

Regarding `CCc1noc(C)c1C(=O)Nc1nc(-c2ccccc2)cs1`, the GFP+ MAC1+ double positive was 2.2% and the normalized GFP-positive differentiation is 32.2% (active).

`CC(=O)C[C@@H]1OC[C@H](CO)N1S(=O)(=O)c1ccc(C)cc1`: the GFP+ MAC1+ double positive amounted to 2.1% and the compound was classed as inactive.

As for `COc1cc(/C=N/O)cc(Br)c1OCc1cccc(Cl)c1`, the GFP+ MAC1+ double positive turned out to be 0.1% and the compound was called inactive.

With `Cc1ccc(Nc2nc(N)nc(CSc3nnc(C)s3)n2)cc1`, the GFP+ MAC1+ double positive stood at 0.4% and the compound was classed as inactive.

On to `COc1ccc(C2C(C#N)=C(N)N(c3ncn[nH]3)C3=C2C(=O)CCC3)cc1` (configuration not stated), for which the GFP+ MAC1+ double positive amounted to 0.3% and the call was inactive.

Turning to `CCc1nc2oc3ccccc3c(=O)c2c(=O)n1Cc1ccc(OC)cc1`, the GFP+ MAC1+ double positive stood at 3.7% and the normalized GFP-positive differentiation is 16.2% (active).

In the case of `CN(CCOc1ccccc1)C(=O)c1cc(-c2ccco2)nc2ccccc12`, the GFP+ MAC1+ double positive came to 1.1% and the compound was classed as inactive.

As to `COC(=O)c1c(-c2ccc(C)cc2)csc1N`, the GFP+ MAC1+ double positive was 2% and the compound was called inactive.

Regarding `Cc1cc(Br)cn2c(Cc3cccc(F)c3)c(-c3cccc(Br)c3)nc12`, the GFP+ MAC1+ double positive came out at 0.6% and the call was inactive.

In the case of `CCCCC[C@H](C)N1C[C@@H](COCc2ccccc2)Oc2cc(N3CC[C@@H](N(C)C)C3)ccc2S1(=O)=O`, the GFP+ MAC1+ double positive was 1.2% and the call was inactive.

In the case of `CC(C)(C)C1C/C(=C/c2ccco2)C(=O)/C(=C/c2ccco2)C1` (configuration not stated), the GFP+ MAC1+ double positive was 0.5% and the normalized GFP-positive differentiation was 92.8% (active).

With `Cc1ccc2[nH]c(=O)c(-c3nc4c(C)cccn4c3NCc3ccco3)cc2c1`, the GFP+ MAC1+ double positive is 0.8% and the call was inactive.

For the compound `S=C(NCCCc1cnc[nH]1)NCCCN(Cc1ccc(Cl)c(Cl)c1)c1ccc(Br)cn1`, the GFP+ MAC1+ double positive was 1.1% and the compound was called inactive.

`Cc1ccccc1OCC(=O)NCC(=O)OCC(=O)c1ccc2ccccc2c1`: the GFP+ MAC1+ double positive turned out to be 3.6% and the normalized GFP-positive differentiation is 24.5% (active).

Turning to `COCOc1cccc(CN2CCC(C)(Oc3ccc(SC)cc3)C2)c1` (configuration not stated), the GFP+ MAC1+ double positive amounted to 0.7% and the compound was called inactive.

As for `C=CCn1c(SCc2cccc(F)c2)nc2cc(C(=O)N3CCC(C(N)=O)CC3)ccc2c1=O`, the GFP+ MAC1+ double positive amounted to 0.5% and the call was inactive.

For `CN(Cc1ccccc1F)c1cc2c(c3c1ccn3C)C1CCC2O1` (configuration not stated), the GFP+ MAC1+ double positive is 2.1% and the call was inactive.

Turning to `NC(c1csc(NC(=O)Nc2cccc(C(F)(F)F)c2)n1)C1CCCCC1` (configuration not stated), the GFP+ MAC1+ double positive was found to be 1.4% and the compound was called inactive.

For `COc1ccc(N2CCN(c3ccc([N+](=O)[O-])nc3)CC2)cc1`, the GFP+ MAC1+ double positive is 0.9% and the outcome was inactive.

These data come from PubChem BioAssay AID624256 (NMMLSC, 2012).
